The results in this text go back to publication PMC6792352, “Limited Chemical Structural Diversity Found to Modulate Thyroid Hormone Receptor in the Tox21 Chemical Library” (Environmental Health Perspectives, 2019).

The structures appear in SMILES notation. Structures can show the parent of a compound that is named as a salt. Where two headings read alike, the source gives them in different places. Some results are limits rather than exact numbers.

The experiment relates to thyroid hormone receptor (endogenous TRα and TRβ). More on the design: species or system GH3-TRE-Luc (rat pituitary); GH3-TRE-Luc luciferase reporter, antagonist mode against 1 nM T3, loss of signal, qHTS. To be noted: read-out: Average AC50 (uM) GH3-TRE-Antag.
The mark [1] stands for this setting: antagonist mode, 1 nM T3, no GH3 cytotoxicity hit, 24 h.
The mark [2] stands for this setting: antagonist mode, 1 nM T3, no GH3 cytotoxicity hit.

Consider `Oc1cc(Cl)c(Cl)cc1Cl` [2,4,5-Trichlorophenol], for which, under setting [1], the AC50 (commonly the midpoint of the concentration-response curve, whichever way the signal moves) is above 50 µM. Still for that read-out and setting: as for `Oc1cc(Cl)c(Cl)cc1Cl` [2,4,5-Trichlorophenol sodium salt], the figure is 77.4 µM; as for `COc1ccc(N)cc1` [4-Methoxyaniline], 89.4 µM. Consider `COP(=O)(OC)OC(=CCl)c1cc(Cl)c(Cl)cc1Cl` [Tetrachlorovinphos], for which the half-maximal activity concentration (AC50) under setting [2] was 27.1 µM. Take `COc1cc(C[C@H](C)N)c(OC)cc1C` [(S)-(+)-2,5-Dimethoxy-4-methylamphetamine hydrochloride]: the concentration at half-maximal activity (AC50) (24 h, antagonist) amounted to 49.7 µM. On to `O=C(O)C(F)(F)C(F)(F)C(F)(F)C(F)(F)C(F)(F)C(F)(F)C(F)(F)F` [Ammonium perfluorooctanoate], for which, under setting [2], the half-maximal activity concentration (AC50) worked out at 77.1 µM. `C[C@]12CC[C@H]3[C@@H](CCC4=CC(=O)CC[C@@]43C)[C@@H]1CC[C@@H]2O` [Testosterone]: the half-maximal activity concentration (AC50) under setting [2] turned out to be 59 µM. For the compound `C[C@]12CC[C@H]3[C@@H](CCC4=CC(=O)CC[C@@]43C)[C@@H]1CC[C@H]2O` [Epitestosterone], under setting [2], the AC50 came out at 38.7 µM.

Regarding `COc1ccc2[nH]cc(CCN(C(C)C)C(C)C)c2c1` [5-Methoxy-N,N-diisopropyltryptamine hydrochloride], the half-maximal activity concentration (AC50) under setting [2] was found to be 70.7 µM. As for `CN1C(=S)CN=C(c2ccccc2)c2cc(Cl)ccc21` [Sulazepam], for the setting “24 h, antagonist”, the AC50 was 43.6 µM. Regarding `CC(C)CC(N(C)C)C1(c2ccc(Cl)cc2)CCC1` (stereo not drawn) [Sibutramine hydrochloride], under setting [2], the half-maximal activity concentration (AC50) was 29.8 µM. As to `Nc1ccc(N=Nc2ccc(-c3ccc(N=Nc4c(S(=O)(=O)O)cc5cc(S(=O)(=O)O)c(N=Nc6ccccc6)c(O)c5c4N)cc3)cc2)c(N)c1` [C.I. Direct Black 38], under setting [2], the concentration at half-maximal activity (AC50) came out at 14 µM.
